The source of these data is PubChem BioAssay (NCATS).

Records with an inconclusive call do not appear. A number with no mark means an inactive call. Activity calls are given as the source filed them. Calls follow the shape of the dose curve; as a rule, active = well fitted curve in the direction sought with a large enough effect; inconclusive = small, poorly fitted or top-dose-only effect, or another doubt; inactive = no such curve, though single readings can be large; an effect the other way counts as inactive or inconclusive.

Assay [1] is described as follows: qHTS for Inhibitors of Plasmodium falciparum (GB4) proliferation (AID 504315). Also: nearly all actives have a fitted effect of over 50% in size. Also: potency is read from the fitted curve at half-maximal effect. The essentials:
(§1)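 Parasite growth measured as SYBR Green DNA fluorescence (ex 485, em 535 nm) after overnight lysis following 72 h culture at 37 °C, 0.3% parasitemia, 2.5% hematocrit. Values normalized against DMSO and 0.29 uM artemisinin controls, with plate-stack correction.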

A short description of assay [2]: qHTS for Inhibitors of Plasmodium falciparum (7G8) proliferation (AID 504316). Also: nearly all actives have a fitted effect of over 65% in size. Also: potency is read from the fitted curve at half-maximal effect. In a few lines: as §1
A short description of assay [3]: qHTS for Inhibitors of Plasmodium falciparum (HB3) proliferation (AID 504318). Also: nearly all actives have a fitted effect of over 60% in size. Also: potency is read from the fitted curve at half-maximal effect. In a few lines: as §1
The nature of assay [4]: qHTS for Inhibitors of Plasmodium falciparum (CP250) proliferation (AID 504320). The essentials:
as §1

Assay [5] in a line: qHTS for Inhibitors of Plasmodium falciparum (DD2) proliferation (AID 504314).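 Also: parasite DNA measured by SYBR Green fluorescence after red cell lysis.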 In a few lines:
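Parasite proliferation measured as SYBR Green signal from Plasmodium DNA, mature erythrocytes lacking DNA. 72 h incubation, 37C; activity scaled between vehicle and 0.29 uM artemisinin, with correction from vehicle-only plates.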

Regarding `COC(=O)C1=C(C(=O)OC)[C@@H]2N(Cc3ccccc3)c3ccccc3[C@@]23C[C@@H](C(=O)OC)N(S(=O)(=O)c2ccc(C#N)cc2)C3=N1`, the Potency in assay [1] was 2.13 µM (active); in assay [2], 1.9 µM (active); in assay [3], 1.69 µM (active).
As for `CCCCCCCc1cc2ccccc2c2c(C(=O)OC)c(-c3ccccc3)c(C(=O)OC)n12`, the Potency entry in assay [1], in assay [2], in assay [3] and in assay [4] was “inactive” each time.
As to `CCCCCCCC1=Cc2ccccc2C(C(C(C)=O)C(=O)OC)N1C(=O)OC` (configuration not stated), the Potency result in assay [5] and in assay [4] was “inactive” throughout.
In the case of `COC(=O)C1=C(C(=O)OC)[C@@H]2Nc3ccccc3[C@@]23C[C@@H](C(=O)OC)N(S(=O)(=O)c2ccc(C#N)cc2)C3=N1`, the Potency result in assay [5] and in assay [4] was “inactive” in each case.
As to `COC(=O)C1=C(C(=O)OC)[C@@H]2N(Cc3ccccc3)c3ccccc3[C@@]23C[C@@H](C(=O)OC)N(S(=O)(=O)c2ccc(C(F)(F)F)cc2)C3=N1`, the Potency in assay [1] was 0.536 µM (active); in assay [2], 0.478 µM (active); in assay [3] it was 0.478 µM (active).
In the case of `COC(=O)N1C2=C(c3ccccc3[C@@H]1CC(=O)Nc1ccc(Br)cc1)[C@@H]1C(=O)N(c3ccccc3)C(=O)[C@@H]1[C@H](C)C2`, the Potency entry in assay [5] and in assay [4] was “inactive” throughout.
On to `C#CCCOC(=O)N1C2=NC(C(=O)OC)=C(C(=O)OC)[C@@H]3N(C)c4ccc(OC)cc4[C@]23C[C@H]1C(=O)OC`, for which the Potency entry in assay [5] and in assay [4] was “inactive” in each case.
Turning to `COC(=O)C1=C(C(=O)OC)[C@@H]2N(Cc3ccccc3)c3ccccc3[C@@]23C[C@@H](C(=O)OC)N(S(=O)(=O)c2ccc(C)cc2)C3=N1`, the figures for the Potency in assay [1], in assay [2] and in assay [3] were 1.69 µM (active), 1.69 µM (active) and 1.51 µM (active), respectively.
As to `COC(=O)C(C(=O)OC)[C@@H]1c2ccccc2[C@H]2C(=C[C@@H](C)[C@H]3C(=O)N(c4ccccc4)C(=O)[C@H]32)N1C(=O)OC`, the Potency result in assay [1], in assay [2] and in assay [3] was “inactive” each time.
On to `COc1cccc(CC(=O)N2CCc3nc(-c4ccc(OC)cc4C)c4c(c3C2)CO[C@@H](c2ccccc2)C4)c1`, for which the Potency result in assay [5] and in assay [4] was “inactive” in each case.
As for `COC(=O)C1=C(C(=O)OC)[C@@H]2Nc3ccccc3[C@@]23C[C@@H](C(=O)OC)N(C(=O)c2cccs2)C3=N1`, the Potency result in assay [1] and in assay [2] was “inactive” each time.
In the case of `CC#CCN1c2ccccc2[C@]23C[C@@H](C(=O)OC)N(S(=O)(=O)c4c(C)noc4C)C2=NC(C(=O)OC)=C(C(=O)OC)[C@H]13`, the Potency result in assay [5] and in assay [4] was “inactive” in each case.
Consider `CC1(OC(=O)C2CCCC2)C(=O)C=C2C=C(c3ccsc3)N(CCc3c[nH]c4ccccc34)C=C2C1=O` (configuration not stated), for which the Potency entry in assay [5] and in assay [4] was “inactive” each time.
With `C=CCNC(=O)N1C2=NC(C(=O)OC)=C(C(=O)OC)[C@@H]3N(Cc4ccccc4)c4ccccc4[C@]23C[C@H]1C(=O)OC`, the Potency in assay [1] is 1.9 µM (active); in assay [2], 1.51 µM (active); in assay [3], 3.16 µM (active).
With `COC(=O)C1=C(C(=O)OC)[C@@H]2Nc3ccccc3[C@@]23C[C@@H](C(=O)OC)N(S(=O)(=O)c2ccc(OC)cc2)C3=N1`, the Potency result in assay [5] and in assay [4] was “inactive” each time.
As for `COC(=O)[C@@H](NC(=O)N1CCc2nc(COc3ccccc3)c3c(c2C1)CO[C@@H](C)C3)C(C)C`, the Potency result in assay [5] and in assay [4] was “inactive” in each case.
In the case of `C[C@H]1CC[C@H]2C(=O)N(Cc3ccccc3)C[C@H](O)CN2[C@H]1c1cccc(Br)c1`, the Potency entry in assay [5] and in assay [4] was “inactive” in each case.
Consider `C#CCCOC(=O)N1C2=NC(C(=O)OC)=C(C(=O)OC)[C@@H]3N(Cc4ccccc4)c4ccccc4[C@]23C[C@H]1C(=O)OC`, for which the Potency result in assay [5] and in assay [4] was “inactive” throughout.
Take `COC(=O)C1=C(C(=O)OC)[C@@H]2N(C)c3ccc(OC)cc3[C@@]23C[C@@H](C(=O)OC)N(S(=O)(=O)c2ccc(C)cc2)C3=N1`: the Potency result in assay [5] and in assay [4] was “inactive” each time.
For the molecule `CC#CCN1c2ccccc2[C@]23C[C@@H](C(=O)OC)N(S(=O)(=O)c4ccc([N+](=O)[O-])cc4)C2=NC(C(=O)OC)=C(C(=O)OC)[C@H]13`, the Potency result in assay [5] and in assay [4] was “inactive” each time.
With `COC(=O)CCC(=O)OC1(C)C(=O)C2=CN(C3CCCC3)C(c3ccc(OC)cc3)=CC2=C(Br)C1=O` (configuration not stated), the Potency result in assay [5] and in assay [4] was “inactive” in each case.
As for `COc1ccc(O[C@H]2C=C[C@@H](c3ccccc3)O[C@H]2COC(=O)CCC(C)=NO[C@H](C)c2cn([C@H](CO)Cc3ccccc3)nn2)cc1`, in assay [1], the Potency entry is “inactive”.
On the same count and under the same terms, under `C=CCN1c2ccccc2[C@]23C[C@@H](C(=O)OC)N(C(=O)C4CCC4)C2=NC(C(=O)OC)=C(C(=O)OC)[C@H]13` stands “inactive”.
For `CCOC(=O)CCCNC(=O)N1CCc2nc(-c3ccc(OC)cc3C)c3c(c2C1)CO[C@@H](c1ccccc1)C3`, the Potency entry in assay [5] and in assay [4] was “inactive” in each case.
Regarding `CC1COc2ccccc2C1=O` (configuration not stated), the Potency in assay [1] is 1.9 µM (active).
Consider `COC(=O)C1=C(C(=O)OC)[C@@H]2Nc3ccccc3[C@@]23C[C@@H](C(=O)OC)N(C(=O)c2ccc(Br)cc2)C3=N1`, for which the Potency result in assay [1], in assay [2] and in assay [4] was “inactive” each time.
On to `COC(=O)C1=C(C)N(Cc2ccco2)C(=O)N[C@@H]1c1ccco1`, for which the Potency result in assay [1], in assay [2], in assay [3] and in assay [4] was “inactive” throughout.
For `COC(=O)C1=C(C)N(CCc2cc(OC)c(OC)c(OC)c2)C(=O)N[C@H]1c1ccccc1`, the Potency result in assay [1], in assay [2] and in assay [4] was “inactive” each time.
Regarding `C=CC1=C2C=C(C3CC3)N(C3CC3)C=C2C(=O)C(C)(OC(=O)c2ccco2)C1=O` (configuration not stated), the Potency entry in assay [1], in assay [2], in assay [3] and in assay [4] was “inactive” each time.
`COC(=O)CCC(=O)OC1(C)C(=O)C=C2C=C(C3CC3)N(C3CC3)C=C2C1=O` (configuration not stated): the Potency entry in assay [1] and in assay [3] was “inactive” in each case.
`CCCCc1nc2c(c3c1C[C@H](C)OC3)CN(C(=O)NCCCC(=O)OCC)CC2`: the Potency entry in assay [1] and in assay [3] was “inactive” in each case.
